The full data set covers some 7,900 targets. This sample favours those with a hit. About 0.6% of all pairs of compound and target were hits.
What was measured:
Assay in all cases: log2 fold change, soluble protein after heating vs DMSO (PISA); higher = thermal stabilisation; K562 cells, 10 uM, 30 min; active = over 0.2 and 3.5 SD of the protein, either way, in both replicates (recomputed)
bafetinib = compound: Cc1ccc(NC(=O)c2ccc(CN3CC[C@H](N(C)C)C3)c(C(F)(F)F)c2)cc1Nc1nccc(-c2cncnc2)n1 [bafetinib]
Summary of the method: (§1)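 Soluble protein was defined as the supernatant after 21,000xg for 90 min. It came from K562 cells at 2×10^6 cells/mL given 10 μM compound for 30 min, heated in aliquots for 3 min across 48°C-58°C, pooled, and extracted in PBS with 0.5% NP-40 at 4°C, and was quantified by TMTpro 16plex LC-MS/MS with equalised channel sums. Thermal stability against control samples, from duplicates, is reported as log2 fold change.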

[1] = compound: Cc1cccc(CC(=O)N2CCc3c2ccc(-c2cn(C)c4ncnc(N)c24)c3F)n1
Summary of the method: as §1

nilotinib = compound: Cc1cn(-c2cc(NC(=O)c3ccc(C)c(Nc4nccc(-c5cccnc5)n4)c3)cc(C(F)(F)F)c2)cn1 [nilotinib]
Summary of the method: as §1

[2] = compound: Cc1nc(Nc2n[nH]c3c2CN(C(=O)N[C@H](CN(C)C)c2ccccc2)C3(C)C)c2sccc2n1
Summary of the method: as §1

dasatinib = compound: Cc1nc(Nc2ncc(C(=O)Nc3c(C)cccc3Cl)s2)cc(N2CCN(CCO)CC2)n1 [dasatinib]
Summary of the method: as §1

[3] = compound: Cc1ncc(-c2ccnc(Nc3ccc(S(C)(=O)=O)cc3)n2)n1C(C)C
Summary of the method: as §1

[4] = compound: Cn1cc(-c2ccc3nnc(C(F)(F)c4ccc5ncccc5c4)n3n2)cn1
Summary of the method: as §1

tipifarnib = compound: Cn1cncc1[C@@](N)(c1ccc(Cl)cc1)c1ccc2c(c1)c(-c1cccc(Cl)c1)cc(=O)n2C [tipifarnib]
Summary of the method: as §1

mubritinib = compound: FC(F)(F)c1ccc(/C=C/c2nc(COc3ccc(CCCCn4ccnn4)cc3)co2)cc1 [mubritinib]
Summary of the method: as §1

[5] = compound: NC(=O)Nc1cc(-c2cccc(F)c2)sc1C(=O)N[C@H]1CCCNC1
Summary of the method: as §1

[6] = compound: NC(=O)c1cnc(N[C@@H]2CCCC[C@@H]2N)nc1Nc1cccc(-n2nccn2)c1
Summary of the method: as §1

[7] = compound: NC1(c2ccc(-c3nc4ccn5c(=O)[nH]nc5c4cc3-c3ccccc3)cc2)CCC1
Summary of the method: as §1

[8] = compound: NCC(=O)Nc1ccc(-n2nc(C(F)(F)F)cc2-c2ccc3c(ccc4ccccc43)c2)cc1
Summary of the method: as §1

entinostat = compound: Nc1ccccc1NC(=O)c1ccc(CNC(=O)OCc2cccnc2)cc1 [entinostat]
Summary of the method: as §1

vorinostat = compound: O=C(CCCCCCC(=O)Nc1ccccc1)NO [vorinostat]
Summary of the method: as §1

citarinostat = compound: O=C(CCCCCCNC(=O)c1cnc(N(c2ccccc2)c2ccccc2Cl)nc1)NO [citarinostat]
Summary of the method: as §1

silmitasertib = compound: O=C(O)c1ccc2c(c1)nc(Nc1cccc(Cl)c1)c1ccncc12 [silmitasertib]
Summary of the method: as §1

[9] = compound: O=C1NC(=O)C(c2cnc3ccccn23)=C1c1cn2c3c(cc(F)cc13)CN(C(=O)N1CCCCC1)CC2
Summary of the method: as §1

[10] = compound: c1cc(OCCN2CCCCC2)cc(-c2n[nH]c3ccc(-c4nnc[nH]4)cc23)c1
Summary of the method: as §1

[11] = compound: Cn1cc(-c2ccc3c(c2)CCN3C(=O)Cc2cccc(C(F)(F)F)c2)c2c(N)ncnc21
Summary of the method: as §1

Measured: log2 fold change

FYB1 isoform 3 (UniProt O15117)
inactive: bafetinib -0.019 | [1] -0.071 | nilotinib -0.036 | [2] -0.026 | dasatinib -0.021 | [3] -0.077 | [4] -0.156 | tipifarnib -0.025 | mubritinib 0.085 | [5] -0.045 | [6] 0.007 | [7] 0.017 | [8] 0.02 | entinostat 0.025 | vorinostat -0.02 | citarinostat 0.093 | silmitasertib -0.097 | [9] -0.037 | [10] -0.002

FCHO1 (UniProt O14526)
inactive: nilotinib -0.118 | [2] -0.067 | dasatinib -0.275 | [3] -0.127 | [11] 0.079 | [4] 0.033 | tipifarnib -0.119 | mubritinib -0.003 | [5] -0.001 | [6] -0.21 | [7] -0.119 | [8] 0.054 | entinostat -0.032 | citarinostat -0.086 | silmitasertib -0.24 | [9] -0.102 | [10] 0.302

GPNMB (UniProt Q14956)
inactive: citarinostat -0.125 | [9] -0.015 | [10] 0.727

GREB1 (UniProt Q4ZG55)
Chain of UniProt Q4ZG55 (Q4ZG55 whole entry, looked up): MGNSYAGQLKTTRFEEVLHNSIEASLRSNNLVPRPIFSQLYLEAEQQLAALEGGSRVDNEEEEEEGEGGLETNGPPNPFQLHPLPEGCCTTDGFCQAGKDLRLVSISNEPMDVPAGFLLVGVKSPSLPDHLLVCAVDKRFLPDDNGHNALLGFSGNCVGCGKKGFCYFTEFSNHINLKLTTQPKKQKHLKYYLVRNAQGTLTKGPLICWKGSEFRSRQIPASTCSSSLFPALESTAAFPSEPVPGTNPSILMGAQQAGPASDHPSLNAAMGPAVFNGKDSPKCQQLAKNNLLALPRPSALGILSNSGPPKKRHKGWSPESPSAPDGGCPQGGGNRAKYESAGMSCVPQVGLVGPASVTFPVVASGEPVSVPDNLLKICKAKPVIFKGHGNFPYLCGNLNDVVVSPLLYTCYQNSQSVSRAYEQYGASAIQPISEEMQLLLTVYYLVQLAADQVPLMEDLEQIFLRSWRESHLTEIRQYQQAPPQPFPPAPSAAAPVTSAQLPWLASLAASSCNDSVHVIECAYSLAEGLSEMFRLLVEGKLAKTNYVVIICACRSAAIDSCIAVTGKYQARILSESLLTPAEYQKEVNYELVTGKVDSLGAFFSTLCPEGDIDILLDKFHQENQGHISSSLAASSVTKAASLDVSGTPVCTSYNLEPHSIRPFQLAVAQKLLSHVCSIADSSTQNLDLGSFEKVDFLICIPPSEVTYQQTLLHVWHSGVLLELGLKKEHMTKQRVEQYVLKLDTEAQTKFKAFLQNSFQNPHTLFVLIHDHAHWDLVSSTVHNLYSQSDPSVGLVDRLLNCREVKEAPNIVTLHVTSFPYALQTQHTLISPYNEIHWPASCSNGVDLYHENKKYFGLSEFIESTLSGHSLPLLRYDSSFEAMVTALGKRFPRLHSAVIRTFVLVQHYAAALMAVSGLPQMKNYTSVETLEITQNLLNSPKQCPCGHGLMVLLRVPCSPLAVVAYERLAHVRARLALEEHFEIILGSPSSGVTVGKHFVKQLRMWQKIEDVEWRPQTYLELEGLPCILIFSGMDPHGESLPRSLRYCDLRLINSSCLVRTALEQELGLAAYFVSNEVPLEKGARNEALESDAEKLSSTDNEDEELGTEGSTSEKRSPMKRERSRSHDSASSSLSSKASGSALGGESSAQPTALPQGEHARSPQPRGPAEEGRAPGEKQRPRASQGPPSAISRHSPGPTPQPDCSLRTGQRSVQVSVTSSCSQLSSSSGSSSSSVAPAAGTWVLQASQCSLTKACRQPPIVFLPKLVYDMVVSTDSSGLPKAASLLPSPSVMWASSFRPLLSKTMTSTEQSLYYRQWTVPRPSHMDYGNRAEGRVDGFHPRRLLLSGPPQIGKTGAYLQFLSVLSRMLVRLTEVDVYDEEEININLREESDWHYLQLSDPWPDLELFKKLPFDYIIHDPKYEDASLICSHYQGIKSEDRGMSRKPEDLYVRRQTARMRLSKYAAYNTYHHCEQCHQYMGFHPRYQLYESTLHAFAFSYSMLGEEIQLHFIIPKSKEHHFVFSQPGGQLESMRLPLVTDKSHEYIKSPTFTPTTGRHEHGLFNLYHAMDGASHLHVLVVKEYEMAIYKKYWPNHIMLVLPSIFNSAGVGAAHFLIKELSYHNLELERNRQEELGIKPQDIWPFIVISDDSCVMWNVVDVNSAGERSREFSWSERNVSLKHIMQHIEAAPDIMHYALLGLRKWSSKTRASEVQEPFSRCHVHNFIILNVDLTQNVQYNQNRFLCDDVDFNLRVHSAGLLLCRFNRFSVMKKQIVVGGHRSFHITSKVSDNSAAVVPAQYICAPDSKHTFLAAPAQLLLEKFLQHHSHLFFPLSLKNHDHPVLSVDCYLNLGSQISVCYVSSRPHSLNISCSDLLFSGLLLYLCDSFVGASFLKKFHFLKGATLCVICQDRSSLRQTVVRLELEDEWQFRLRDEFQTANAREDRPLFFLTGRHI
inactive: [11] 0.046 | [5] 0.029 | [6] -0.103 | [8] -0.002 | entinostat 0.012 | [9] 0.036

IGF2 isoform 3 (UniProt P01344)
inactive: dasatinib 0.019 | [8] -0.004

FCF1 (UniProt Q9Y324)
inactive: [1] 0.042 | dasatinib 0.139 | [4] -0.119 | tipifarnib 0.242 | mubritinib -0.129 | [5] 0.244 | [7] 0.097 | [8] 0.36 | entinostat 0 | vorinostat -0.045 | citarinostat -0.137 | silmitasertib 0.099 | [9] 0.349 | [10] -0.375

GOLGA8R (UniProt I6L899)
Chain of UniProt I6L899 (I6L899 whole entry, looked up): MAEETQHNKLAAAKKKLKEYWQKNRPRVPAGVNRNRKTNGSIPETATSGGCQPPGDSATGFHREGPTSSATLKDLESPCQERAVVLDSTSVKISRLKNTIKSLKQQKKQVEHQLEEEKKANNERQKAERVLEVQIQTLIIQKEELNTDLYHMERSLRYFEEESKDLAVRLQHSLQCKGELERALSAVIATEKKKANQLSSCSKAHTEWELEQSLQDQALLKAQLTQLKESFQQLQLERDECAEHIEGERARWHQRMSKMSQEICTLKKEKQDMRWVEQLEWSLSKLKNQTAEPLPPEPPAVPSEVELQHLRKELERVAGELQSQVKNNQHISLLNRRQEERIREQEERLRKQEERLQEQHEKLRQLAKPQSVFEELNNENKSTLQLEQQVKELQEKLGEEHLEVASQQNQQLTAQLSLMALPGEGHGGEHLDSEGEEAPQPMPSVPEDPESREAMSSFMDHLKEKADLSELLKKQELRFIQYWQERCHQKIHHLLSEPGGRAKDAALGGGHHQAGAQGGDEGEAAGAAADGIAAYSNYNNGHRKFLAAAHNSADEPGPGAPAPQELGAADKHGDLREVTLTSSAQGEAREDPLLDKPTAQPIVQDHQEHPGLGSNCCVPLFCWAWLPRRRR
inactive: bafetinib -0.095 | [1] -0.021 | dasatinib -0.074 | [11] 0.189 | [4] 0.126 | tipifarnib 0.287 | [6] -0.1 | [8] 0.02 | vorinostat 0.073 | citarinostat 0.09 | [10] 0.006

HNRNPK isoform 3 (UniProt P61978)
inactive: bafetinib 0.003 | [1] -0.18 | nilotinib -0.115 | [2] -0.022 | dasatinib 0.021 | [3] 0.143 | [4] -0.002 | mubritinib -0.101 | [5] -0.06 | [7] 0.052 | [8] -0.182 | entinostat 0.023 | vorinostat 0.035 | citarinostat -0.009 | silmitasertib 0.028 | [9] 0.159 | [10] -0.102

GAB2 (UniProt Q9UQC2)
Chain of UniProt Q9UQC2 (Q9UQC2 whole entry, looked up): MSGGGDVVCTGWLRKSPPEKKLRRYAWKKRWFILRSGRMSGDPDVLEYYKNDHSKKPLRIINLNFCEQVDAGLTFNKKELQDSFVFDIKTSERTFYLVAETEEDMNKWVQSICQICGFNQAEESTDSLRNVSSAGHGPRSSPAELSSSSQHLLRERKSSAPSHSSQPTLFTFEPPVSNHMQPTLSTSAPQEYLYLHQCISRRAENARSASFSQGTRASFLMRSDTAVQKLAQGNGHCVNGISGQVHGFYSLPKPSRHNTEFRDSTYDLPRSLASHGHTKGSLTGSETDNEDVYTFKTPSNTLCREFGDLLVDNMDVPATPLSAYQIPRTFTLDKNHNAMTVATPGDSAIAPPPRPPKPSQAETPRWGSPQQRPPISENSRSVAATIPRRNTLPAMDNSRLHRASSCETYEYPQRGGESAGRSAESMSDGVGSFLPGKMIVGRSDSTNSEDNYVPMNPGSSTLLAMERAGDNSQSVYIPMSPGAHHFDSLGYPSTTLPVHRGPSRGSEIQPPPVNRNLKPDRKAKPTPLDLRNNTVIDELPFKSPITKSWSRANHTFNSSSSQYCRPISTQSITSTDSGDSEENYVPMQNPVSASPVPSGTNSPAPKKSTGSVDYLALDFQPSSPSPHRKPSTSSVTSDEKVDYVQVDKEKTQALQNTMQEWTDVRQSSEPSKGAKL
inactive: [1] 0 | dasatinib -0.599 | [11] 0.002 | [4] 0 | tipifarnib 0.175 | mubritinib 0.075 | [5] -0.087 | [6] -0.268 | [7] -0.081 | [8] 0.018 | entinostat 0.127 | vorinostat 0.151 | citarinostat 0.182 | silmitasertib -0.175 | [9] -0.095 | [10] -0.21

GGA2 (UniProt Q9UJY4)
inactive: bafetinib 0.024 | nilotinib -0.031 | [2] 0.065 | dasatinib 0.075 | [3] -0.013 | [11] 0.024 | [4] 0.034 | tipifarnib -0.003 | mubritinib 0.014 | [5] 0.02 | [6] -0.02 | [7] -0.208 | [8] 0.01 | entinostat 0.032 | citarinostat 0.042 | silmitasertib 0.033 | [9] 0.152 | [10] -0.034

GSE1 (UniProt Q14687)
Chain of UniProt Q14687 (Q14687 whole entry, looked up): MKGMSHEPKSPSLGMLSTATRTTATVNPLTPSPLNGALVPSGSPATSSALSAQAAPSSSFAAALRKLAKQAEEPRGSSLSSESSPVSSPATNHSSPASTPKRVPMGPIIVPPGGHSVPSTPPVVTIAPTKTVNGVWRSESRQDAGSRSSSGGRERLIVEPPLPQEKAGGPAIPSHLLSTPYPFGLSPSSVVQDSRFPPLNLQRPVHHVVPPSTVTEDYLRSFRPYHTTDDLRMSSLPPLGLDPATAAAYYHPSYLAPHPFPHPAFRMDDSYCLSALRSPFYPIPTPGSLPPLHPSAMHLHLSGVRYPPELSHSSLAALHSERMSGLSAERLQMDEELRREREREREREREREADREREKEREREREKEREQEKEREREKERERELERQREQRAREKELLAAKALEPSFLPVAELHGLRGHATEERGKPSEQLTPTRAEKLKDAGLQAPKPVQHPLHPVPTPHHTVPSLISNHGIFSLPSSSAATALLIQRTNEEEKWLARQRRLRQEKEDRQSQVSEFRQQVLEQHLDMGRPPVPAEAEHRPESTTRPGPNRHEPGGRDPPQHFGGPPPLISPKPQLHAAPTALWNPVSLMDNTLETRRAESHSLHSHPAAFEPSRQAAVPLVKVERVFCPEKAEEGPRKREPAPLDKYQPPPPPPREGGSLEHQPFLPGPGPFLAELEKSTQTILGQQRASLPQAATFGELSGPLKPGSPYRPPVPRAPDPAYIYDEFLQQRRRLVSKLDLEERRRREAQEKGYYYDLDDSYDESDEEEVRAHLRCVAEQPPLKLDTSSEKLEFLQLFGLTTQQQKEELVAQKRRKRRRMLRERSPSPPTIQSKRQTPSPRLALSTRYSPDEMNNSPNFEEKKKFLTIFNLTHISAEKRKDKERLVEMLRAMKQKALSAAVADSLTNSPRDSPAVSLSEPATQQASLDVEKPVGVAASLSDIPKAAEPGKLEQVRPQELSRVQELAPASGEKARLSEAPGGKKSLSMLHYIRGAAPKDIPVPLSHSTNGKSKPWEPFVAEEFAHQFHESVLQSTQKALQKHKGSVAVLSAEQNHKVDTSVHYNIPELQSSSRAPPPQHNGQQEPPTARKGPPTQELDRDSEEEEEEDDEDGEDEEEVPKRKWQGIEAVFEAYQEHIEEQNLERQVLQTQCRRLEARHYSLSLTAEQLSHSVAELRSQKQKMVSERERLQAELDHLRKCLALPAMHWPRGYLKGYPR
inactive: bafetinib 0.305 | nilotinib 0.034 | [2] 0.004 | dasatinib -0.453 | [3] -0.096 | [11] -0.009 | [4] 0.012 | [8] -0.044

GLIPR2 (UniProt Q9H4G4)
Chain of UniProt Q9H4G4 (Q9H4G4 whole entry, looked up): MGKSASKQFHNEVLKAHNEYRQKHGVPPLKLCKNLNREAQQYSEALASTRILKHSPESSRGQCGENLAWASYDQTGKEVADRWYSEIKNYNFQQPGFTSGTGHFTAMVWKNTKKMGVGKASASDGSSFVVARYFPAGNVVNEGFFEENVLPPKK
inactive: bafetinib -0.101 | [1] -0.024 | dasatinib -0.059 | [11] 0.031 | [4] 0.087 | tipifarnib 0.019 | mubritinib 0.054 | [5] -0.038 | [6] -0.058 | [7] -0.101 | [8] -0.071 | entinostat 0.058 | vorinostat 0.032 | citarinostat -0.029 | silmitasertib 0.112 | [9] -0.017 | [10] -0.037

FOXO3 (UniProt O43524)
inactive: [1] 0.002 | dasatinib -0.14 | [11] 0 | [4] -0.013 | tipifarnib -0.139 | mubritinib -0.057 | [5] -0.395 | [6] -0.089 | [7] -0.025 | [8] -0.072 | entinostat -0.063 | vorinostat 0.222 | citarinostat 0.002 | silmitasertib -0.136 | [9] -0.046 | [10] 0.035

FGG (UniProt P02679)
Chain of UniProt P02679 (P02679 whole entry, looked up): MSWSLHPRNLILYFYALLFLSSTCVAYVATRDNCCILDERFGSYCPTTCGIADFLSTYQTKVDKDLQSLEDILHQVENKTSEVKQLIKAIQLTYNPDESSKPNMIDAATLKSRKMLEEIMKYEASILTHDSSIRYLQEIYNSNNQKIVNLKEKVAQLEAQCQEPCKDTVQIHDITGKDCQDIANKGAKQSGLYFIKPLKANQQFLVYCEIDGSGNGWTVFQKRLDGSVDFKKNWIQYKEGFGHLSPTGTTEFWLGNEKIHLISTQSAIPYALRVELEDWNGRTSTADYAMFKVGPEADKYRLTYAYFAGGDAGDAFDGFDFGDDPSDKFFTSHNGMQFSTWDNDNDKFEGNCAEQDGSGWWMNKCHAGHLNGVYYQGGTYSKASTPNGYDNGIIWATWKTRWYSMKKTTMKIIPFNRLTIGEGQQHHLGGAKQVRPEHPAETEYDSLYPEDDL
inactive: [1] 0.165 | [4] -0.018 | tipifarnib 0.127 | vorinostat -0.001

HSPA2 (UniProt P54652)
inactive: bafetinib -0.08 | nilotinib 0.024 | [2] 0.031 | [3] -0.013 | [4] 0.003 | mubritinib -0.067 | [5] -0.015 | [6] 0.076 | [7] -0.071 | entinostat -0.039 | silmitasertib 0.006

GBE1 (UniProt Q04446)
inactive: bafetinib 0.067 | dasatinib -0.275 | [11] -0.004 | [4] 0.059 | tipifarnib -0.608 | mubritinib 0.181 | [6] -0.11 | [7] -0.214 | [8] -0.07 | citarinostat 0.09 | silmitasertib 0.031 | [9] -0.049 | [10] -0.057

GOLGA6B (UniProt A6NDN3)
inactive: bafetinib -0.087 | [1] -0.042 | nilotinib -0.183 | [2] 0.02 | [3] 0.02 | mubritinib 0.146 | [5] 0.048 | [7] -0.054 | [8] 0.001 | entinostat 0.007 | vorinostat 0.114 | silmitasertib 0.022 | [9] 0.051

GDE1 (UniProt Q9NZC3)
inactive: bafetinib 0.081 | nilotinib 0.03 | [2] 0.054 | dasatinib 0.028 | [3] -0.032 | [11] 0.106 | [4] -0.029 | tipifarnib -0.001 | mubritinib 0.01 | [5] -0.001 | [6] 0.058 | [7] 0.094 | [8] -0.01 | entinostat -0.065 | citarinostat 0.024 | silmitasertib -0.086 | [9] -0.008 | [10] 0.032

HNRNPUL1 (UniProt M0R247)
inactive: nilotinib 0.061 | [2] -0.13 | dasatinib 0.206 | [3] 0.025 | [11] -0.024 | tipifarnib 0.259 | [5] -0.056 | [6] -0.629 | entinostat -0.352 | citarinostat -0.227 | [10] -0.014
